Shown are actives, neighbours in structure and some others; about 3.2% of the full set was active somewhere.
Rv3671c protease = inhibitors of M. tuberculosis serine protease Rv3671c | actives 0.048% (n = 320,000) | inhibition, % at 5.96 µM | AID 2606; in the data active = inhibition above about 38%;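 note: extracellular domain of Rv3671c used as enzyme; 0% = enzyme with DMSO and 100% = no enzyme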
FBA Mtb inh = inhibits M. tuberculosis FBA enzyme. AID 588726. inhibition, % at 1 µM. purified M. tuberculosis FBA, fluorescence read-out. P9WQA3. actives 2.3% (n = 360,000);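 note: 0% = vehicle and 100% = reference inhibitor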
Target sequence (P9WQA3 whole entry, looked up): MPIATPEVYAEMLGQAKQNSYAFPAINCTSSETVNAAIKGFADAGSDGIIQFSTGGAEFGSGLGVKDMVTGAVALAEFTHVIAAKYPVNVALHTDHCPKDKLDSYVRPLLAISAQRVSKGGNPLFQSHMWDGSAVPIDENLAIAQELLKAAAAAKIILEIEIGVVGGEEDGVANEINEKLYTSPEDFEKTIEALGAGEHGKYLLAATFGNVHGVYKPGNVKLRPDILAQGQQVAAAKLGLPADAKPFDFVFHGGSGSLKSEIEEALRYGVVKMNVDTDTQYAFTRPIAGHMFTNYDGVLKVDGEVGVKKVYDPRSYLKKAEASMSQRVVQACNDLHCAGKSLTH
GDH-TPI counter-1 = inhibits GDH-TPI coupling enzymes, artifact for Mtb FBA screen; GDH-TPI coupled enzyme counterscreen, NADH absorbance; inhibition, % at 4.8 µM; actives 1.2% (n = 360,000); AID 588335; in the data active = inhibition above about 30%;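 note: 0% = DMSO wells and 100% = wells lacking the enzyme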
SSB-PriA inh = inhibitors of Klebsiella pneumoniae PriA binding to SSB C-terminal tail. AlphaScreen SSBct-PriA binding, biotinylated peptide. inhibition, % at 33 µM. actives 0.6% (n = 430,000); in the data active = inhibition mostly above about 37%, no sharp cut-off; inactive = mostly below about 20%;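 note: plate controls were negative control peptide for no effect and reference peptide for full effect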
UGM FP inh = inhibitors of M. tuberculosis UDP-galactopyranose mutase; P9WIQ1; purified UGM, fluorescence polarization probe displacement; inhibition, % at 10 µM; actives 0.06% (n = 320,000); in the data active = inhibition above about 10%, passing the limit was not always enough
Mtb bLac sens = beta-lactam sensitization of Mtb H37Rv | M. tuberculosis H37Rv growth with meropenem, percent inhibition | inhibition, % at 25 µM | actives 0.27% (n = 330,000); call rule not given here;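 note: growth measured after seven days incubation then overnight dye step; 0% = bacteria only wells and 100% = bacteria with antibiotic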
Mtb FBA inh conf = confirmation of M. tuberculosis fructose-bisphosphate aldolase inhibitors; purified M. tuberculosis FBA, fluorescence read-out; actives 78% (n = 5,600); shares compounds with FBA Mtb inh; inhibition, % at 1 µM;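 note: 0% = vehicle wells and 100% = reference inhibitor wells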
GDH-TPI counter-2 = counter-screen for M. tuberculosis FBA inhibitors: GDH-TPI coupled enzyme inhibition; GDH-TPI coupled enzyme counterscreen, fluorescence; shares compounds with FBA Mtb inh; inhibition, % at 1 µM; actives 81% (n = 5,600); AID 652141; in the data active = inhibition above about 10%
The depositor's hits bear a star; x = not tested or not shown; + = active, no number. Cut-off read from the data, not from the text of the source, unless noted: active = inhibition above about 27%; inactive = the rest.

SMILES	Rv3671c protease	FBA Mtb inh	GDH-TPI counter-1	SSB-PriA inh	UGM FP inh	Mtb bLac sens	Mtb FBA inh conf	GDH-TPI counter-2
Cc1ccccc1CC(=O)Nc1ccc2c(C)cc(=O)oc2c1	0	94*	3	-11	-3	4	7	7
O=C(NC(NC(=S)Nc1ccccc1C(=O)O)C(Cl)(Cl)Cl)c1ccco1 (stereo not drawn)	0	33*	11	3	x	2	2	-4
O=C(CNc1ccccc1C(=O)O)c1ccccc1	-3	28*	2	-4	-1	-3	34*	32*
CCc1cc(=O)oc2cc(C)cc(OCC(=O)NCC(O)c3ccccc3)c12 (stereo not drawn)	2	56*	3	0	-3	-2	198*	168*
COc1ccc(-c2c(C)c3ccc(OC)cc3oc2=O)cc1	x	x	x	-39	x	x	x	x
CC(C)c1ccc(NC(=O)C2Cc3c(-c4ccc5c(c4)OCO5)ccnc3O2)cc1 (stereo not drawn)	x	20	9	x	x	x	x	x
Cc1cc(SCC(=O)OCc2ccccc2)nc(=O)[nH]1	x	x	x	1	x	x	x	x
NC(=O)C1CCN(c2ncc(C(F)(F)F)cc2Cl)CC1	0	1	-3	-9	0	0	x	x
COc1ccc(-c2nc3n(c2C)Cc2ccccc2-3)cc1	-3	111*	7	24	1	4	101*	93*
O=C1c2ccccc2NC(c2ccccc2)N1Cc1ccco1 (stereo not drawn)	1	51*	-9	-6	1	3	3	1
CCC(C)NC(=O)C1CCN(C(=O)COc2ccc3c4c(c(=O)oc3c2C)CCCC4)CC1 (stereo not drawn)	-7	9	7	-7	-1	-3	x	x
CC(C)n1nnnc1SCC(=O)NCc1cccs1	11	3	4	0	2	-7	x	x
CN(C)S(=O)(=O)c1ccc(C(=O)NC[C@@](O)(c2ccccc2)C2CC2)cc1	x	x	x	-8	x	x	x	x
Cn1c(-c2ccc(C#N)cc2)c(C#Cc2ccccc2)c2ccccc21	x	93*	4	-26	x	x	50*	34*
COc1ccc2c(=O)c(Oc3ccc(C(=O)NC[C@H]4CCCO4)cc3)coc2c1	x	x	x	5	x	x	x	x
Cn1c(/C=N/O)nc2ccccc21	-7	52*	4	x	-4	1	21	10*
COc1ccc2cc(C(=O)C3CCCN(Cc4ccccn4)C3)ccc2c1 (stereo not drawn)	1	41*	6	1	-2	87	+	+
COC(=O)C1=CN(C(C)c2ccccc2)C=C(C(=O)OC)C1c1cc(OC)c(OC)c(OC)c1 (stereo not drawn)	5	71*	13	-40	0	17	52*	48*
COc1ccc(CCNC(=O)Nc2ccc3c(c2)c(=O)n(C)n3Cc2ccc(Cl)cc2)cc1OC	x	88*	-2	x	x	x	29*	28*
O=[N+]([O-])c1ccccc1NN=Cc1ccccc1	x	x	x	-9	x	x	x	x
Cc1cc(C)cc(OCC(=O)N2N=C(c3cccnc3)CC2(O)C(F)(F)F)c1 (stereo not drawn)	-3	-1	-12	-4	-1	1	x	x
Cc1cc(NC(=O)C(=O)NCC2CCN(C(=O)Oc3ccccc3)CC2)no1	x	x	x	-21	x	x	x	x
Cc1onc(-c2ccccc2Cl)c1C(=O)Nc1nnc(-c2ccc(Br)cc2)s1	-16	92*	37*	-7	-1	0	119*	99*
COCCNC(=O)c1ccc(-c2ccc(OC)cc2C)c2ccoc12	x	95*	-8	x	x	x	55*	44*
Cc1ccc(-n2c3nc(=O)n(C)c(=O)c-3cc3ccccc32)cc1	9	27*	13	-3	1	-10	93*	87*
SMILES	Rv3671c protease	FBA Mtb inh	GDH-TPI counter-1	SSB-PriA inh	UGM FP inh	Mtb bLac sens	Mtb FBA inh conf	GDH-TPI counter-2
Cn1c(=O)c(C2=NN(S(C)(=O)=O)C(c3ccco3)C2)c(-c2ccccc2)c2cc(Cl)ccc21 (stereo not drawn)	x	x	x	-4	x	x	x	x
c1csc(-c2nc3c4ccccc4c4ccccc4c3[nH]2)c1	-39	58*	7	13	-1	4	+	+
COc1cc(Cl)cc(/C=N\NC(=O)c2ccc3c(c2)OCO3)c1O	x	27*	29	x	x	x	135*	114*
CCOc1ccc2ccccc2c1C(=O)NCC1COC2(CCCC2)O1 (stereo not drawn)	x	x	x	-8	x	x	x	x
COCCNC(=O)CSc1ccc(-c2nc3ccccc3[nH]2)cn1	-4	31*	31*	-8	2	5	2	-4
COc1ccc(-c2cn3c(C(=O)N4CCN(C(c5ccccc5)c5ccccc5)CC4)csc3n2)cc1	x	x	x	2	x	x	x	x
Cc1cccc(S(=O)(=O)c2c(N)n(N=Cc3cccnc3)c3nc4ccccc4nc23)c1	x	x	x	1	x	x	x	x
COc1ccc2c(CN3CCCCCCC3)cc(=O)oc2c1	x	82*	x	x	x	x	1	0
O=C(NCc1cccnc1)c1ccc(-c2ccc(Cl)cc2)o1	-6	29*	2	2	-1	-2	113*	103*
CCOCCCNC(=O)c1cc2c(=O)n(CC)c3ccccc3c2s1	-6	59*	12	-5	-1	-4	+	+
Cc1c(OCC(=O)N[C@@H](Cc2ccccc2)C(=O)O)ccc2c3c(c(=O)oc12)CCC3	0	26	11	0	2	-14	x	x
O=C(COc1ccccc1F)NCCn1ccnc1-c1ncccn1	x	x	x	23	x	x	x	x
CCNC(=O)NCc1ccsc1	x	x	x	-1	x	x	x	x
O=C(Cc1ccccn1)c1cc(Cl)cc(Cl)c1	x	x	x	3	x	x	x	x
CC(C)(C)n1ncc2c(=O)n(CCC(=O)NCc3ccccc3Cl)cnc21	x	x	x	-16	x	x	x	x
CC(=O)c1ccc(NC(=S)Nc2cccc3ccccc23)cc1	-17	53*	16	19	0	-2	76*	60*
CCCCCCOc1ccc(C(=O)Nc2cnc3ccccc3c2)cc1	x	x	x	7	x	x	x	x
O=C(Nc1ccc(-c2ccc(NC(=O)c3ccc(Cl)cc3)cc2)cc1)c1ccc(Cl)cc1	x	x	x	-15	x	x	x	x
Cc1cc(C)n2cc(CSc3ccc(Br)cc3)nc2n1	3	8	1	-9	1	-7	x	x
Cc1cc(=O)n2c(-c3ccc(NS(=O)(=O)c4ccc(Cl)s4)cc3)csc2n1	x	x	x	-8	x	x	x	x
O=C(Cc1c(F)cccc1Cl)N1CCC(N2CCC(Oc3nccs3)CC2)CC1	x	x	x	-2	x	x	x	x
CCOC(=O)c1sc(NC(=S)NC(=O)c2ccc(OC)cc2)nc1C	-1	0	15	-8	1	7	x	x

Bioassay records (PubChem)
